From PubChem BioAssay
The source made the active and inactive calls. How the calls were made is not given here.

target: Pantothenate synthetase (Mycobacterium tuberculosis (strain ATCC 25618 / H37Rv)) (UniProt P9WIL5); experiment: Coupled enzyme confirmation of inhibitors against recombinant Mtb PanC (AID 375); details: coupled enzyme assay; at 10 µM, active compounds read high;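 further: 0% = full reaction with vehicle and 100% = no enzyme background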
Sequence (P9WIL5 whole entry, looked up): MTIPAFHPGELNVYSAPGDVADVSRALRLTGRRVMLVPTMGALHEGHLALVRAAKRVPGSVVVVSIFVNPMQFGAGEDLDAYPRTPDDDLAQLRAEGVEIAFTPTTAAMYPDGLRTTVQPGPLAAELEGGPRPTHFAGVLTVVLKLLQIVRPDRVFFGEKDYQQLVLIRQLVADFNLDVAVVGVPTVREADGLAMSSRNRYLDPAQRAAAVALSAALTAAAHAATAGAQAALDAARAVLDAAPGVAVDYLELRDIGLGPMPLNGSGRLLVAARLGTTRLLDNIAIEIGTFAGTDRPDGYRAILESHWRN

SMILES	inhibition
O=C(CN1C(=O)COc2ccccc21)NCCCN1CCc2ccccc2C1	0% (inactive)
CC1Cc2nc(SCC(=O)N3CCCc4ccccc43)n(C)c(=O)c2S1 (configuration not stated)	1% (inactive)
CCCC(OC(=O)CN1C(=O)COc2ccccc21)C(=O)NC1CCCC1 (configuration not stated)	0% (inactive)
O=C1c2ccccc2CN1CCNS(=O)(=O)c1ccc(Cl)cc1	9% (inactive)
CCCc1cc(=O)n2[nH]cnc2n1	0% (inactive)
COc1ccc(-c2noc(CN3C(=O)c4ccccc4C3=O)n2)cc1	0% (inactive)
COc1ccccc1NC(=O)C1=C(C)Nc2ncnn2C1c1ccc(C)o1 (configuration not stated)	10% (inactive)
CC1=C(C)[N+](=O)C2CCCCC2N1[O-] (configuration not stated)	3% (inactive)
CCCCc1cc2c(c(NC(C)=O)n1)c(=O)oc1ccccc12	0% (inactive)
COc1ccccc1N1CCN(C(=O)CN(Cc2ccc(Cl)cc2)S(C)(=O)=O)CC1	3% (inactive)
O=C(NCc1ccc2c(c1)OCO2)C1CCCN(S(=O)(=O)c2cccc3cccnc23)C1 (configuration not stated)	0% (inactive)
COc1ccc(C2(CN(C(C)=O)C(C)=O)CCCC2)cc1OC	2% (inactive)
CCCC(=O)Nc1cc(-c2nnc(OC)c3ccccc23)ccc1N1CCOCC1	0% (inactive)
COC(=O)C1=C(C)OC(N)=C(C#N)C1c1ccccc1 (configuration not stated)	0% (inactive)
COC(=O)c1ccc(C)c(NS(=O)(=O)c2ccc3c(c2)OCCO3)c1	0% (inactive)
Cc1ccc(-n2nnnc2SCC(=O)N2CCN(C(=O)c3ccco3)CC2)c(C)c1	0% (inactive)
CCOC(=O)c1[nH]c2ccccc2c1NC(=O)C(C)(C)C	0% (inactive)
CCn1c(C(C#N)/C(=N\S(=O)(=O)c2cccs2)c2ccccc2)nc2ccccc21 (configuration not stated)	6% (inactive)
CN1CCC(NC(=O)c2cccs2)CC1	2% (inactive)
CN(C)CCN(Cc1ccccc1)c1ccccn1	5% (inactive)
Cc1ccccc1NS(=O)(=O)c1cc(C(=O)N2CCCC2)ccc1C	0% (inactive)
CCOC(=O)CC(NS(=O)(=O)c1ccc(NC(C)=O)cc1)c1ccc(OCC)cc1 (configuration not stated)	5% (inactive)
